Test [1] deals with Peroxisome proliferator-activated receptor gamma (Homo sapiens) (UniProt P37231). Description: OT_PPARg_PPARgSRC1_0480: Odyssey Thera (OT) 8-hour Protein-Complementation Assay for Peroxisome Proliferator-activated Receptor Gamma / SRC-1 Co-activator (AID 2283387; active means hit-call score of the fitted dose curve at least 0.9, where 1 is the maximum;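 further: nuclear to cytoplasmic split Venus YFP fluorescence ratio reporting PPARg SRC-1 interaction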). Put shortly: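 Read-out: 488 nm N/C fluorescence ratio from complemented Venus YFP fragments, ≥350 cells per image, gain-of-signal fitted against DMSO baseline. Fusions of PPARg/SRC-1 with IFP1/IFP2 expressed transiently in HEK293T; compounds applied 8 h.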
Peroxisome proliferator-activated receptor gamma (Homo sapiens), sequence (P37231 whole entry, looked up, the tested form may be a part): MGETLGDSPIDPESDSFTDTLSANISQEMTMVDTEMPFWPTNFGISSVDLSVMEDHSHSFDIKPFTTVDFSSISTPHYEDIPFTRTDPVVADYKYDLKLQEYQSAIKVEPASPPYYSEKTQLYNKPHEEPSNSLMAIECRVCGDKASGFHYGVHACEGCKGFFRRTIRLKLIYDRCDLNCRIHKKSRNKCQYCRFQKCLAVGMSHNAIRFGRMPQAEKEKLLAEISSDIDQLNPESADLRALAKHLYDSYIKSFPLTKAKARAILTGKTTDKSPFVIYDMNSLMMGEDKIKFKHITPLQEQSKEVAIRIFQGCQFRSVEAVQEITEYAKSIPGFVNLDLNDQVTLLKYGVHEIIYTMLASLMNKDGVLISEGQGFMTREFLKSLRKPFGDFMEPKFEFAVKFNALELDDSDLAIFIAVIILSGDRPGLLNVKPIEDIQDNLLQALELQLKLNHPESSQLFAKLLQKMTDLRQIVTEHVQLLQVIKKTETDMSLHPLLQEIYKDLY

Test [2] has the same target. Description: OT_PPARg_PPARgSRC1_1440: Odyssey Thera (OT) 24-hour Protein-Complementation Assay for Peroxisome Proliferator-activated Receptor Gamma/ SRC-1 Co-activator (AID 2283388; active means hit-call score of the fitted dose curve at least 0.9, where 1 is the maximum;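 further: nuclear to cytoplasmic ratio of reconstituted Venus YFP fluorescence in fixed imaged cells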). Put shortly:
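Cells carrying the PPARg/SRC-1 fragment-complementation reporter receive compound for 24 hours, are fixed and counterstained with Draq5, then imaged. Increased nuclear relative to cytoplasmic YFP fluorescence above DMSO baseline indicates binding activity.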

Read-out in test [3]: Tumor necrosis factor receptor superfamily member 6 (Homo sapiens) (UniProt P25445)
Description: LTEA_HepaRG_FAS: Life Technologies and Expression Analysis (LTEA) Assay for Fas cell surface death receptor (FAS) using HepaRG (AID 2283447). Particulars: mRNA level, 48 h; actives raise or lower the signal. Put shortly: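 Differentiated HepaRG cells in serum-free induction medium were exposed 48 h to 8 half-log concentrations up to 100 uM in 0.5% DMSO, in duplicate. FAS mRNA was measured by qRT-PCR normalised to ACTB, GAPDH and POLR2A; bidirectional fit versus DMSO.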

Read-out in test [4]: Fatty acid synthase (Homo sapiens) (UniProt P49327)
Nature of the test: LTEA_HepaRG_FASN: Life Technologies and Expression Analysis (LTEA) Assay for Fatty Acid Synthase (FASN) using HepaRG (AID 2283448).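 On AC50: differentiated human HepaRG liver cells in serum-free induction medium.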 To be noted: mRNA level, 48 h; actives raise or lower the signal. Put shortly: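 Transcript-level assay: HepaRG liver cells are treated for 48 h across an eight-point range topping at 100 uM, and FASN mRNA, normalized to three housekeeping genes, is compared with DMSO controls in both directions.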

Read-out in test [5]: Cyclin D1 (CCND1), CCND1 (gene 595)
Description: LTEA_HepaRG_CCND1: Life Technologies and Expression Analysis (LTEA) Assay for Cyclin D1 (CCND1) using HepaRG (AID 2283451).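 On AC50: differentiated human HepaRG liver cells in serum-free induction medium; TaqMan qRT-PCR transcript level normalised to ACTB GAPDH and POLR2A housekeeping genes.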 To be noted: mRNA level, 48 h; actives raise or lower the signal. A digest of the protocol: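 Expression change is measured by qRT-PCR in HepaRG cells after 48 h treatment across eight concentrations topping at 100 uM, with duplicate wells and DMSO (0.5%) serving as baseline for bidirectional fitting.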

Read-out in test [6]: catalase (CAT), CAT (gene 847)
Description: LTEA_HepaRG_CAT: Life Technologies and Expression Analysis (LTEA) Assay for catalase (CAT) using HepaRG (AID 2283452). To be noted: mRNA level, 48 h; actives raise or lower the signal. Put shortly: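 HepaRG cells in serum-free induction medium, 0.5% DMSO vehicle, exposed 48 h in duplicate over 8 half-log concentrations from 100 uM. CAT mRNA measured by qRT-PCR, normalized to ACTB, GAPDH, POLR2A; bidirectional fit versus DMSO.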

Read-out in test [7]: flavin-containing dimethylaniline monooxygenases 3 (FMO3), FMO3 (gene 2328)
Description: LTEA_HepaRG_FMO3: Life Technologies and Expression Analysis (LTEA) Assay for flavin-containing dimethylaniline monooxygenases 3 (FMO3) using HepaRG (AID 2283453).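 On AC50: differentiated human HepaRG liver cells in serum-free induction medium; FMO3 transcript by TaqMan qRT-PCR normalized to ACTB GAPDH and POLR2A.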 To be noted: mRNA level, 48 h; actives raise or lower the signal. Put shortly:
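HepaRG, 48 h exposure, 8-pt half-log series from 100 uM, 0.5% DMSO vehicle, duplicates; FMO3 transcript by Fluidigm TaqMan qRT-PCR, housekeeping-normalized; gain/loss fit vs DMSO.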

Read-out in test [8]: Cytochrome P450 (CYP1A1), CYP1A1 (gene 1543)
Description: LTEA_HepaRG_CYP1A1: Life Technologies and Expression Analysis (LTEA) Assay for Cytochrome P450 (CYP1A1) using HepaRG (AID 2283454). Particulars: mRNA level, 48 h; actives raise or lower the signal. Put shortly: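 Using HepaRG cultures with 0.5% DMSO as vehicle, eight-concentration exposures (max 100 uM) lasted 48 h. Transcript levels were measured by TaqMan qRT-PCR and normalized to ACTB, GAPDH and POLR2A.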

Read-out in test [9]: CFLAR gene, CFLAR (gene 8837)
Description: LTEA_HepaRG_CFLAR: Life Technologies and Expression Analysis (LTEA) Assay for CFLAR gene using HepaRG (AID 2283455). To be noted: mRNA level, 48 h; actives raise or lower the signal. A digest of the protocol: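 Differentiated HepaRG cells in serum-free induction medium were exposed 48 h in duplicate to eight half-log concentrations up to 100 uM in 0.5% DMSO; mRNA measured by TaqMan qRT-PCR, normalized to ACTB, GAPDH, POLR2A; bidirectional fitting versus DMSO.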

Read-out in test [10]: Forkhead box O1 (FOXO1), FOXO1 (gene 2308)
Description: LTEA_HepaRG_FOXO1: Life Technologies and Expression Analysis (LTEA) Assay for Forkhead box O1 (FOXO1) using HepaRG (AID 2283456). To be noted: mRNA level, 48 h; actives raise or lower the signal. A digest of the protocol: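 Differentiated HepaRG cells, in serum-free induction medium with 0.5% DMSO, exposed 48 h in duplicate to 8-point half-log series from 100 uM. FOXO1 mRNA measured by TaqMan qRT-PCR, normalized to ACTB, GAPDH, POLR2A; bidirectional fit versus DMSO.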

“And” between values parts separate entries of the source, which are not always exact repeats. Equal values may be shown once. Inconclusive results are not listed. More than one record can exist for a structure, and the calls need not agree. The source made the active and inactive calls. How the source made its calls, unless noted: active means hit-call score of the fitted dose curve at least 0.9, where 1 is the maximum; inactive means score below 0.9.

Fatty acid synthase (Homo sapiens), sequence (P49327 whole entry, looked up): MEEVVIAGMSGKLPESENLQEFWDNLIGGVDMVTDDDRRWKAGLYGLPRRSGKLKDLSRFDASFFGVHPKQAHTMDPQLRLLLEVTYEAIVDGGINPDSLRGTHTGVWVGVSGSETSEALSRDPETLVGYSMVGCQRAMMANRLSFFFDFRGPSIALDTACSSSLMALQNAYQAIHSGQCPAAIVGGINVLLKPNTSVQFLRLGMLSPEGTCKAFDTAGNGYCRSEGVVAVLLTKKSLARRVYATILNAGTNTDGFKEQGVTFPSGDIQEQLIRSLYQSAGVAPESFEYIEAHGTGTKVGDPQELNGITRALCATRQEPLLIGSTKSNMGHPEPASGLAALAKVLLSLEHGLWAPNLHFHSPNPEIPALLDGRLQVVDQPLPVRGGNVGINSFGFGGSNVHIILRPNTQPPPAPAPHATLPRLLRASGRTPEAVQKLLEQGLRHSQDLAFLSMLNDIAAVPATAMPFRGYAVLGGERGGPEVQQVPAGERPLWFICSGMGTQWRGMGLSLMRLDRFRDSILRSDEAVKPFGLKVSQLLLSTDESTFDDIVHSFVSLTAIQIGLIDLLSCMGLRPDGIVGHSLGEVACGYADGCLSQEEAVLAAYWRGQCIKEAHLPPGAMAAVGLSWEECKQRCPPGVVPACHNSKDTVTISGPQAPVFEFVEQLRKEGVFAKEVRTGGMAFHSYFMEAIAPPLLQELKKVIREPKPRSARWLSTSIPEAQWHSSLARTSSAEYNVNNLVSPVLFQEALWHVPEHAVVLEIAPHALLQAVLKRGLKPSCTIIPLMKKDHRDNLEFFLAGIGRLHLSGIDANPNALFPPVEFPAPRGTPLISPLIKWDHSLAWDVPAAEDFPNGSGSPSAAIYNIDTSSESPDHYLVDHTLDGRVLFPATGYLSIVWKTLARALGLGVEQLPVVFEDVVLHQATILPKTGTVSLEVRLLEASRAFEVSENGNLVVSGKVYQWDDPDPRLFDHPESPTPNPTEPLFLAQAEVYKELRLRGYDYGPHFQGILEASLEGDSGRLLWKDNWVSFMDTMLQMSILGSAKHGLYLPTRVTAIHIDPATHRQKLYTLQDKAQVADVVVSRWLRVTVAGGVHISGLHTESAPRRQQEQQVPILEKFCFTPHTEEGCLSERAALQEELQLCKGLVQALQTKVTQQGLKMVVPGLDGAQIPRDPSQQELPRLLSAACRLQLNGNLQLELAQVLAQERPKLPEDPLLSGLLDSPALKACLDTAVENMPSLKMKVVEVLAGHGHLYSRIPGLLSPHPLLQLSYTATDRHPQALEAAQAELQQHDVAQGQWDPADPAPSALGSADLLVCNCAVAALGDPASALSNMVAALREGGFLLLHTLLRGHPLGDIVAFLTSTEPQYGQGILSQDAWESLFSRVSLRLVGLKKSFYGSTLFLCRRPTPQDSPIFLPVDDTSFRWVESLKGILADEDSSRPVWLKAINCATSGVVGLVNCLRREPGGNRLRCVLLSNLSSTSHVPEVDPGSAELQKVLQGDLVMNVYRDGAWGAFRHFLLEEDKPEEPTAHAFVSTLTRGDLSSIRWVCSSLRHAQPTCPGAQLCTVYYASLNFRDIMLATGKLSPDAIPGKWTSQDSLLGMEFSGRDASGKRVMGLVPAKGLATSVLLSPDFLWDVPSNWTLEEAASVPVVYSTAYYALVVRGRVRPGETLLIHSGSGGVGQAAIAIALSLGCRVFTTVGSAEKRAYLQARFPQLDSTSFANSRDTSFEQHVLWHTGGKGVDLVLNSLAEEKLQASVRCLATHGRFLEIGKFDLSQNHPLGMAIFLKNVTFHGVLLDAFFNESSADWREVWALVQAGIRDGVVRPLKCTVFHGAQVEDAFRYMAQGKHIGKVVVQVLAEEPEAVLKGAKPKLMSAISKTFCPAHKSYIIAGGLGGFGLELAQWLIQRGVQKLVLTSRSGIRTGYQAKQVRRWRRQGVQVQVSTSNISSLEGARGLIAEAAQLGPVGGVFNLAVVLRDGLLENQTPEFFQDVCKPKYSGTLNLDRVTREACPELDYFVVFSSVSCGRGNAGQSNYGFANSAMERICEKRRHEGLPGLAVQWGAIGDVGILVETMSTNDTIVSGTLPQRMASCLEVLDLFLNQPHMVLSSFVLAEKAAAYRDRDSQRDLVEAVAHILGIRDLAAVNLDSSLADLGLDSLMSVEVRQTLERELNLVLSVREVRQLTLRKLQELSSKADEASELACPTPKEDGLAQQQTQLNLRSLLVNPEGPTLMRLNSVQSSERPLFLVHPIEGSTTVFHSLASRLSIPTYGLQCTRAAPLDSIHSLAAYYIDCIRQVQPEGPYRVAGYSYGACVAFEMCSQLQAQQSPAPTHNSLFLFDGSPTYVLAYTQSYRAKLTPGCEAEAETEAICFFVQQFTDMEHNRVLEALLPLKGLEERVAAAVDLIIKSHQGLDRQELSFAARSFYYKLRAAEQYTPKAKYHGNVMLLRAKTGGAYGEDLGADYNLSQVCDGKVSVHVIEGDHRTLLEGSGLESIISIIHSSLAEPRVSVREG

In general, AC50 refers to the concentration at which the activity in the assay is half-maximal. On to `O=C(Nc1ccccc1)Nc1ccnc(Cl)c1`, for which the result in test [1], in [2], in [3], in [4], in test [9] and in test [10] was inactive. In addition, the half-maximal activity concentration (AC50) is 40.9 µM (active) in test [5], 65.3 µM (active) in [6], 69 µM (active) in test [7] and 23.7 µM (active) in [8].
Take `CCCN(CCC)c1c([N+](=O)[O-])cc(S(N)(=O)=O)cc1[N+](=O)[O-]`: the result in test [1], in test [2], in [4], in test [5], in [9] and in test [10] was inactive. Also, the AC50 is 94.6 µM (active) and 74.2 µM (active) in test [4]; 91.3 µM (active) and 79.8 µM (active) in [5]; 93.6 µM (active) and 50 µM (active) and 77.6 µM (active) in [6]; 95.4 µM (active) and 77.8 µM (active) and 76.4 µM (active) in test [7]; 11.5 µM (active) and 50 µM (active) and 35.1 µM (active) in [8]; 75.8 µM (active) and 76.8 µM (active) in test [9]. Further, the AC50 in [10] was 90.2 µM (active).
On to `OC(c1ccc(Cl)cc1)(c1cncnc1)c1ccccc1Cl` (stereo not drawn), for which the call in [1], in [2] and in test [9] was inactive. The AC50 in test [3] is 81 µM (active); in test [4], 87.3 µM (active); in test [5], 50 µM (active); in test [6], 87.6 µM (active); in [7], 77.8 µM (active); in test [8] it was 13 µM (active). Also, the AC50 in [10] was 79 µM (active).
As to `CS/C(C)=N/OC(=O)N(C)SN(C)C(=O)O/N=C(\C)SC`, the compound was classed as inactive in [1], in [2], in [3], in test [4], in [5] and in [6]. In addition, the compound was called inactive in test [7], in test [8], in [9] and in test [10].
With `CCc1nn(C)c(C(=O)NCc2ccc(C(C)(C)C)cc2)c1Cl`, the compound was classed as inactive in [1], in test [2], in [3] and in [8]. The AC50 was 42.5 µM (active) in test [4]; 0.382 µM (active) in test [5]; 6.22 µM (active) in [6]; 14.2 µM (active) in test [7]; 30.6 µM (active) in test [9]; 0.484 µM (active) in test [10].
Consider `COC(=O)C=C(C)OP(=O)(OC)OC`, for which the result in [1], in [2], in test [3], in test [4], in [5] and in [6] was inactive. Besides, the outcome in test [7], in test [8], in test [9] and in test [10] was inactive.
For `O=C(O)COc1nc(Cl)c(Cl)cc1Cl`, the call in test [1], in test [2], in test [3], in test [4], in test [5] and in [6] was inactive. The compound was classed as inactive in test [7], in test [9] and in test [10]. Besides, the AC50 in test [8] was 51 µM (active).
Consider `COC(=O)c1ccccc1C(=O)OC`, for which the compound was called inactive in test [1], in test [2], in test [3], in test [4], in test [5] and in test [6]. For the same compound, the call in [7], in test [8], in test [9] and in [10] was inactive.

For the origin of these results see PubChem BioAssay (EPA / NIEHS).
